Measured values as given in PubChem BioAssay AID1508602 (The Scripps Research Institute Molecular Screening Center, 2020).
Several values for one entry are separate records, joined by “and”; a condition that tells them apart may be missing. Equal entries are not always repeated. Among all 650,000 compounds or so, about 6,800 (1%) were called active. No stated cut-off is given here; in the data, active means activation above about 4.9%; inactive means the rest. The list comes from a sample in which actives are over-represented; it also holds similar structures and randomly drawn compounds. Where a structure was tested more than once in an assay, its records may differ in their call.

Molecular target: G-protein coupled receptor 151 (Homo sapiens) (UniProt Q8TDV0)
Sequence (Q8TDV0 whole entry, looked up): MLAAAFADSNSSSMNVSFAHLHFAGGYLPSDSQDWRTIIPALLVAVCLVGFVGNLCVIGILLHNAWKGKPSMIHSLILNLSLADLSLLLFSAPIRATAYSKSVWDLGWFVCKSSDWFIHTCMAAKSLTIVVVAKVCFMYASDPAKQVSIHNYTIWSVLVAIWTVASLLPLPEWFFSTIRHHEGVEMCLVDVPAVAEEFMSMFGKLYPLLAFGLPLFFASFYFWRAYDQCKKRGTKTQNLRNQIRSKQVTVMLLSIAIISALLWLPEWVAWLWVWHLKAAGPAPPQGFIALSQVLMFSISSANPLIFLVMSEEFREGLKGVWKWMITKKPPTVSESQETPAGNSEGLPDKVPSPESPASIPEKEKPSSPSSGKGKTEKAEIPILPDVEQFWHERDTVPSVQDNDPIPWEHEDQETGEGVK
Assay: activates the human receptor GPR151, primary screen, cell-based, PathHunter beta-arrestin, luminescence (AID 1508602);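 further: 0% = median of compound wells and 100% = cells with positive control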
Conditions: PathHunter beta-arrestin GPR151 cells, at 11.2 µM, stronger effect = higher value

SMILES | activation
Cc1ccc2c(CC(=O)N3CCc4ccccc4C3)cc(=O)oc2c1 | -1.02% (inactive)
CC(C)C[C@@H]1NC(=O)[C@H]2CN(Cc3ccccc3Cl)CCN2C1=O | 1.34% (inactive)
COc1cccc(C(=O)Nc2sc3c(c2C(N)=O)CCCCCC3)c1 | 6.65% (active)
Cc1nc(N2CCN(C)CC2)c2c(C)c(C(=O)NC3CCCCC3)sc2n1 | 0.833% (inactive)
COC(=O)c1ccc(-c2cnc3ccc(NCCCO)nn23)cc1 | 0.0841% (inactive)
CCC(CC)C(=O)Nc1cccc(C(=O)Nc2ccccc2C(=O)NC(C)C)c1 | 0.373% (inactive)
Cc1ccccc1-n1c(SCC#N)nc2c(sc(=S)n2-c2ccccc2C)c1=O | -0.0279% (inactive)
CC(=O)C1=C(O)C(=O)N(CC#N)C1c1ccc(F)cc1 (stereo unspecified) | -0.438% (inactive)
Cc1[nH]c2ccccc2c1/C=N/NC(=O)/C(=C/c1ccccc1O)NC(=O)c1ccccc1 | -5.34% (inactive)
O=S(=O)(c1ccc2c(c1)CCCC2)N1CCOC(c2ccccc2)C1 (stereo unspecified) | -1.43% (inactive)
CNC(=O)c1c(NC(=O)c2ccccc2F)sc2c1CCC(C(C)(C)C)C2 (stereo unspecified) | 2.94% (inactive)
O=C(CCCOc1ccc(Cl)cc1)NCc1ccco1 | -1.43% (inactive)
Cc1cccn2c(=O)c3cc(C(=O)NC4CCCCC4)c(=N)n(C4CCCCC4)c3nc12 | 5.92% (active)
COCc1cc(C)c(C#N)c(N(C)C)n1 | 0.894% (inactive)
O=C(Cc1coc2ccc3ccccc3c12)NC1CCN(Cc2ccccc2)CC1 | 1.58% (inactive)
Cc1ccc(C2(C)NC(=O)N(CC(=O)c3ccc(Br)s3)C2=O)cc1 (stereo unspecified) | 1.11% (inactive)
Cc1cnc(CN(C)C(=O)CC2(c3ccccc3C)CC(=O)N(CCN(C)C)C2=O)[nH]1 (stereo unspecified) | 1.18% (inactive)
O=C(CCS(=O)(=O)c1cccc2nsnc12)N1CCCCCC1 | -0.702% (inactive)
COc1ccc2c(Cl)c(C(=O)Nc3ccc(N(C)C(C)=O)cc3)sc2c1 | 0.165% (inactive)
COc1ccc(CC2(CCC(=O)NCCCn3ccnc3)CCC(=O)N2)c(F)c1 (stereo unspecified) | -0.719% (inactive)
CC1CCN(C(=O)C(NS(=O)(=O)c2ccc3c(c2)oc(=O)n3C)C(C)C)CC1 (stereo unspecified) | 7.77% (active)
NC(=O)NC(=O)COC(=O)/C=C/c1ccccc1Cl | 1.72% (inactive)
Cc1c(NC(=O)c2nn3c(C(F)(F)F)cc(-c4ccc(Cl)cc4)nc3c2Cl)c(=O)n(-c2ccccc2)n1C | -1.62% (inactive)

SMILES | activation
CCOC(=O)c1sc2nc(SCC(=O)N(C)Cc3ccccc3)n(Cc3ccc4c(c3)OCO4)c(=O)c2c1C | 5.39% (active)
CC(Nc1n[nH]c(=O)[nH]c1=O)C(=O)N/N=C/c1cccnc1 (stereo unspecified) | -0.752% (inactive)
COc1ccc(CC(=O)Nc2ccc(C(=O)Nc3ccccc3C(=O)O)cc2)cc1 | 1.57% (inactive)
CNC(=O)C(NC(=O)c1ccc([N+](=O)[O-])cc1)C12CC3CC(CC(C3)C1)C2 (stereo unspecified) | 0.352% (inactive)
N#Cc1ccccc1OCC(=O)OCC(=O)Nc1ncc(Cl)cc1Cl | 0.379% (inactive)
Cc1ccc(C2CC(c3cccs3)=NN2C(=O)CSc2nnc(CNC(=O)c3cccs3)n2Cc2ccccc2)cc1 (stereo unspecified) | -0.904% (inactive)
COCC1CCN(C(=O)c2cc(COc3ccc4ncccc4c3)on2)C1 (stereo unspecified) | 2.98% (inactive)
COC(=O)c1c(-c2ccccc2)csc1NC(=O)c1ccc(OC)c([N+](=O)[O-])c1 | 6.64% (active)
COc1ccc(C2Nc3ccccc3C(=O)N2c2ccc(C)cc2)cc1COc1ccc(Cl)cc1 (stereo unspecified) | 2.56% (inactive)
CCOC(=O)c1c(NC(=O)CSc2nnc(CNC(=O)Cc3ccc(OC)cc3)n2-c2ccc(F)cc2)sc2c1CCCC2 | -0.665% (inactive)
CCCCOc1ccccc1CNCC | 6.95% (active)
Cc1ccc(/C=N/Nc2nc3c(c(=O)[nH]c(=O)n3C)n2CC(O)COC(C)C)cc1 (stereo unspecified) | -0.049% (inactive)
CCOC(=O)c1sc(NC(=O)CSc2nnc(-c3ccccc3)o2)c(C#N)c1C | -0.17% (inactive)
COc1ccc(NC(=O)C23CCC(C)(C(=O)C2)C3(C)C)c(OC)c1 (stereo unspecified) | 0.482% (inactive)
CCC(=O)Nc1cc(-c2ccco2)nn1-c1nc(CC)cc(=O)[nH]1 | -0.772% (inactive)
Cc1cc(C)c(/C=N/NC(=O)c2nnn(-c3nonc3N)c2CN(C)C)c(C)c1 | -0.818% (inactive)
Cc1ccc(CN2CCOCC2)c(C)c1 | 0.704% (inactive)
Nc1nc(NC(=O)/C=C/c2ccc(F)cc2)nn1-c1ccccc1 | 10.7% (active)
O=C(O)c1cc(N=Cc2cccnc2)ccc1O | 0.982% (inactive)
O=C(Nc1ccccc1)c1ccc2nc(Br)sc2c1 | -4.09% (inactive)
NC(C(=O)N1CCN(C(=O)Nc2ccc3[nH]ncc3c2)CC1)c1cccc(Br)c1 (stereo unspecified) | -1.09% (inactive)
O=c1c2c([nH]c(=S)n1Cc1ccco1)-c1ccccc1CC21CCCCC1 | -0.102% (inactive)
CCOc1ccc(NC(=O)COc2ccc(C)cc2C)cc1 | 0.102% (inactive)

SMILES | activation
Nc1nc(NC(=O)/C=C/c2ccccc2)nn1-c1ccccc1 | 0.0795% (inactive)
CCOC(=O)c1c(-c2ccc(OC)cc2)oc2ccc(OC(=O)c3ccccc3OC)cc12 | -0.167% (inactive)
Cc1ccc(NC(=O)CSc2nc3cc4c(cc3cc2C#N)OCCO4)cc1 | -1.17% (inactive)
O=C1/C(=C\c2ccccc2)C(N2CCOCC2)=NN1c1ccc([N+](=O)[O-])cc1 | 6.57% (active)
Cc1ccc(CNC(=O)CSc2nc3ccccc3c(=O)n2CC2CCC(C(=O)NCc3ccco3)CC2)cc1 (stereo unspecified) | -0.182% (inactive)
Cc1ccc(S(=O)(=O)Cn2nnnc2CN2CCN(c3cccc(Cl)c3)CC2)cc1 | -0.91% (inactive)
Cc1cc2[nH]c(=O)c(=O)[nH]c2cc1S(=O)(=O)Nc1ccc(Br)cc1F | 1.29% (inactive)
c1ccc2c(c1)CCC2Nc1nncc(-c2ccc3c(c2)OCO3)n1 (stereo unspecified) | 0.54% (inactive)
Cc1ccc(C)c(NC(=O)C(Cc2ccccc2)N2C(=O)c3cccc([N+](=O)[O-])c3C2=O)c1 (stereo unspecified) | 1.63% (inactive)
Cc1ccc2c(c1)N(CC(=O)N(Cc1ccccc1)Cc1ccc3c(c1)OCO3)C(=O)CO2 | 1.35% (inactive)
O=C(Cc1ccc([N+](=O)[O-])cc1)Nc1cccc(Cl)c1 | -0.456% (inactive)
CCOC(=O)c1cc2c(C)n(Cc3ccccc3)c(C)c2cc(C(=O)OCC)c1=O | -0.0778% (inactive)
Cc1ccc(NCC(=O)N/N=C\c2ccc(I)o2)cc1 | 5.65% (active)
CC[n+]1c(/C=C/c2ccc(N(C)C)cc2)oc2ccccc21 | -0.273% (inactive)
CCCCc1ccc(NC(=O)CN2C(=O)C(C)SC(C)C2=O)cc1 (stereo unspecified) | 6.11% (active)
CC1CCN(CCCNc2nc(=S)[nH]c3ccccc23)CC1 | -3.01% (inactive)
Cc1ccc(C)c(NC(=O)CN2CCOCC2)c1 | -1.34% (inactive)
COc1cc(C2C(C#N)=C(N)Oc3c2c(C)nn3-c2ccccc2)ccc1OCC#N (stereo unspecified) | 0.152% (inactive)
CC(=O)OCc1cn(-c2nonc2N)nn1 | 2.37% (inactive)
COCCNC(=O)c1cnn2c(C)c(Cc3ccc(Cl)cc3)c(C)nc12 | 0.41% (inactive)
CCCCc1ccc(N=Cc2nc(-c3cccc4ccccc34)oc2O)cc1 | 7.67% (active)
O=C(CC1C(=O)NCCN1Cc1ccc2ccccc2c1)NCCCn1cccn1 (stereo unspecified) | 5.94% (active)
CC12CCC(C(=O)Nc3cc(Cl)ccc3Cl)(CC1=O)C2(C)C (stereo unspecified) | -0.262% (inactive)

SMILES | activation
COc1cccc(-c2nnc(N)s2)c1 | -0.725% (inactive)
CCN(CC)C(=O)C1CCCN(c2cccc(C(=O)NCCc3ccc(OC)cc3)n2)C1 (stereo unspecified) | 5.87% (active)
O=[N+]([O-])c1ccc(Oc2ccc(Cl)c3cccnc23)c(Cl)c1 | 0.725% (inactive)
COC(=O)c1cc(NC(=O)COc2ccc([N+](=O)[O-])cc2)cc(C(=O)OC)c1 | 5.49% (active)
O=C(c1cc([N+](=O)[O-])ccc1NC1CCCCC1)N1CCOCC1 | 9.09% (active)
O=C(c1ccccc1)N1CCN(c2nc3ccccc3o2)CC1 | 0.594% (inactive)
NC(=O)c1ccc(NC(=O)CSc2nc(N)c(NC(=O)c3ccccc3)c(=O)[nH]2)cc1 | -0.254% (inactive)
COc1ccc(-c2nnc(SCCC#N)o2)cc1 | 10.1% (active)
COc1ccc(CC(=O)Nc2ccc(-c3nnc(-c4ccccc4)o3)cc2)cc1 | 7.27% (active)
COc1cccc2cc(C(=O)N(C)C)c(=O)oc12 | 5.93% (active)
COc1ccc(-c2csc3ncc(C(=O)N(C)C(C)C)c(=O)n23)cc1 | 1.24% (inactive)
CCOC(=O)c1ccc(NC(=O)CSc2nc(NCc3ccc(Cl)cc3)c3ccccc3n2)cc1 | -0.895% (inactive)
CCOc1ccccc1CNn1c(-c2ccc(OC)cc2)nc2ccccc2c1=O | -1.68% (inactive)
Cc1ccc(OCC(=O)Nc2ccc(C)c(Cl)c2)cc1C | 1.59% (inactive)
COc1ccc(-c2nc(N)c3[nH]cnc3n2)cc1 | -0.0768% (inactive)
CSc1ncc(C(=O)Nc2ccc(F)cc2C)c(C)n1 | -0.309% (inactive)
COc1ccc(/C(O)=C2/C(=O)C(=O)N(CCCC(=O)O)C2c2ccc(O)cc2)cc1 (stereo unspecified) | 0.777% (inactive)
C/C(=N\NC(=O)CCC(=O)N/N=C(\C)c1ccc(Cl)cc1)c1ccc(Cl)cc1 | 0.378% (inactive)
CC(C)(C)C1(O)CCN2C[C@H]3c4ccccc4CCc4cccc(c43)[C@@H]2C1 (stereo partly specified) | 7.83% (active) and 3.25% (inactive)
O=C(CSc1nnnn1-c1ccc(F)cc1)N1CCc2ccccc21 | -1.53% (inactive)
COc1ccccc1/C=C/CN1CCNC(=O)C1CC(=O)NC1CC1 (stereo unspecified) | -1.56% (inactive)
Cc1cc(N2C(=O)c3ccc(Oc4ccc(NC(=O)CSc5ccc(Cl)cc5)cc4)cc3C2=O)no1 | 1.59% (inactive)
